# Where “and” joins values, the source holds several entries; their conditions need not be identical. Identical values can stand only once. Records with an inconclusive call do not appear. Where a structure was tested more than once in an assay, its records may differ in their call. Calls of active or inactive are those of the source. How the source made its calls, unless noted: active means hit-call score of the fitted dose curve at least 0.9, where 1 is the maximum; inconclusive means response in the unintended direction; inactive means score below 0.9.
# Tests used:
# [1] = BSK_3C_VCAM1: BioMAP Diversity Plus: 3C Assay for Vascular cell adhesion molecule 1 (VCAM1) Biomarker Activity (AID 2282999; active means hit-call score of the fitted dose curve at least 0.9, where 1 is the maximum; inactive means score below 0.9); settings: BioMAP 3C HUVEC, VCAM1 ELISA, cytokine-stimulated; actives raise or lower the signal
# Method in brief: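 Human umbilical vein endothelial cells (3C system), biomarker read by ELISA 24 h after dosing; bidirectional fit against DMSO baseline. Cytotoxicity tracked by SRB total-protein staining in parallel cultures at biomarker time.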
# [2] = BSK_4H_Eotaxin3: BioMAP Diversity Plus: 4H Assay for Eotaxin 3 Biomarker Activity (AID 2283000; active means hit-call score of the fitted dose curve at least 0.9, where 1 is the maximum; inactive means score below 0.9;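 on outcome: CCL26 protein level quantified by ELISA in parallel with SRB cytotoxicity check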); settings: primary human endothelial cells (HUVEC); actives raise or lower the signal
# Method in brief: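 HUVEC, 24 h post-dose, ELISA for Eotaxin-3/CCL26. Gain or loss of signal fitted bidirectionally vs DMSO baseline.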
# [3] = read-out: Intercellular Adhesion Molecule 1 (ICAM1), ICAM1 (gene 3383); assay: BSK_3C_ICAM1: BioMAP Diversity Plus: 3C Assay for Intercellular Adhesion Molecule 1 (ICAM1) Biomarker Activity (AID 2283003; active means hit-call score of the fitted dose curve at least 0.9, where 1 is the maximum; inactive means score below 0.9); settings: primary human endothelial cells (HUVEC); actives raise or lower the signal
# Method in brief: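 HUVEC primary cells stimulated under 3C conditions; ICAM1 measured by ELISA 24 h after compound dosing. Curves fitted bidirectionally against the DMSO baseline. Overt cytotoxicity checked by SRB staining of parallel cultures.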
# [4] = BSK_3C_Proliferation: Cell Proliferation Assessment in the BioMAP Diversity Plus: 3C Assay (AID 2283006; active means hit-call score of the fitted dose curve at least 0.9, where 1 is the maximum; inactive means score below 0.9;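 on AC50: potency may reflect either rise or fall in cell number versus DMSO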); settings: primary human endothelial cells (HUVEC)
# Method in brief: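 Subconfluent HUVEC (3C system) cultured with chemical; relative cell number read at 48 h by sulforhodamine B total-protein staining (0.1% SRB after 10% TCA fixation, 560 nm). Bidirectional fit relative to DMSO.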
# [5] = biological target: Peroxisome proliferator-activated receptor gamma (Homo sapiens) (UniProt P37231); assay: ATG_PPARg_TRANS: Attagene TRANS-FACTORIAL HepG2 Assay for human Peroxisome Proliferator-activated Receptor-gamma (PPARg) (AID 2283007)
# Peroxisome proliferator-activated receptor gamma (Homo sapiens), sequence (P37231 whole entry, looked up, the tested form may be a part): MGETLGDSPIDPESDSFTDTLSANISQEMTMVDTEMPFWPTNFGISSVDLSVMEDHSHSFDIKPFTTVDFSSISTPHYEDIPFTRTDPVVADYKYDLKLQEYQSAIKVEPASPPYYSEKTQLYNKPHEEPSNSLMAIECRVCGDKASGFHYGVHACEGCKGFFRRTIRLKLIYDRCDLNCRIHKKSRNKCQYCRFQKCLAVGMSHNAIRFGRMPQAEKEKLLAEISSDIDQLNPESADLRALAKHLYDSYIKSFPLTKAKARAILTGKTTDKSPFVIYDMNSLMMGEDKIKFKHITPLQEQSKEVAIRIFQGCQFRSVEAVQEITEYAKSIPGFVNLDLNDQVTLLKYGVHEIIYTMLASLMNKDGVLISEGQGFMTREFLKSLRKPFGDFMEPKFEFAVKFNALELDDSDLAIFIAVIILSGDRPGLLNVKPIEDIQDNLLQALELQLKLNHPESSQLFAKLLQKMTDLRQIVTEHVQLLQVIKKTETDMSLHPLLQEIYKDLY
# Method in brief: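 After 24 h of chemical exposure, transfected HepG2 cells carrying PPARγ-Gal4 chimera reporter constructs are lysed for RNA. Reporter transcripts are measured by RT-PCR and capillary electrophoresis with fluorescent labelling, and gain of signal is fitted versus DMSO.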
# [6] = biological target: Nuclear receptor subfamily 1 group I member 2 (Homo sapiens) (UniProt O75469); assay: ATG_PXR_TRANS: Attagene TRANS-FACTORIAL HepG2 Assay for human Pregnane X Receptor (PXR) (AID 2283008)
# Nuclear receptor subfamily 1 group I member 2 (Homo sapiens), sequence (O75469 whole entry, looked up, the tested form may be a part): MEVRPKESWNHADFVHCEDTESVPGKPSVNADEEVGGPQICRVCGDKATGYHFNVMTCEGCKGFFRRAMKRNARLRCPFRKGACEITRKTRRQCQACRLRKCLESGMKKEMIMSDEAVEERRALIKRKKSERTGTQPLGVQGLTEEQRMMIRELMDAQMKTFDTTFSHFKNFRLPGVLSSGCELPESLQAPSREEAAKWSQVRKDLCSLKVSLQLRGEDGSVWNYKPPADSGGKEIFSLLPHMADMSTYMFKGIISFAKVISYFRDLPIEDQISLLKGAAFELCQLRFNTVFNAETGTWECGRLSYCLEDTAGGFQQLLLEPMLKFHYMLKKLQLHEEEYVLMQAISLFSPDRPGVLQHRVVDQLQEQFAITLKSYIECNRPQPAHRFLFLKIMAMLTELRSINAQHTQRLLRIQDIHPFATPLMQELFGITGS
# Method in brief: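 Measures mRNA induction of a GAL4-UAS-driven reporter in human HepG2 cells transiently expressing PXR fused to Gal4, following 24 h treatment. DMSO served as negative control and baseline.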
# [7] = biological target: Retinoic acid receptor RXR-alpha (Homo sapiens) (UniProt P19793); assay: ATG_RXRa_TRANS: Attagene TRANS-FACTORIAL HepG2 Assay for human Retinoid X Receptor alpha (RXRa) (AID 2283012)
# Retinoic acid receptor RXR-alpha (Homo sapiens), sequence (P19793 whole entry, looked up, the tested form may be a part): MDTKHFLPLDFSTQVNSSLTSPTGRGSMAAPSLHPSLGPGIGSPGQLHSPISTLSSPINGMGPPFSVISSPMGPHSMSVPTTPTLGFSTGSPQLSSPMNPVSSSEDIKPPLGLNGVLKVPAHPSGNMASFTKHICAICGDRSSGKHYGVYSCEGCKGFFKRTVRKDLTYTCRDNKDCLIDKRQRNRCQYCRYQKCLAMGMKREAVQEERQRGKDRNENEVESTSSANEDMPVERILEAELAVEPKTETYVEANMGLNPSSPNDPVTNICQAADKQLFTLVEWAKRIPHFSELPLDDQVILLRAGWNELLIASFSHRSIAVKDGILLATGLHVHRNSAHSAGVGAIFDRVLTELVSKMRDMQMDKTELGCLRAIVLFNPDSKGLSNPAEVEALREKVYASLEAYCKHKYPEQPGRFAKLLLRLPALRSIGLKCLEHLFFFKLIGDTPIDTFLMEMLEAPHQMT
# Method in brief: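 HepG2 cells transiently transfected with GAL4-UAS reporter units and chimeric RXRa-Gal4 protein, treated 24 h. Reporter mRNA measured by RT-PCR, fluorescent labelling, HpaI digestion and capillary electrophoresis. Induction fitted against DMSO.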
# [8] = biological target: human Thyroid Receptor alpha (THRa1), THRA (gene 7067) (UniProt P10827); assay: ATG_THRa1_TRANS: Attagene TRANS-FACTORIAL HepG2 Assay for human Thyroid Receptor alpha (THRa1) (AID 2283014)
# human Thyroid Receptor alpha (THRa1), THRA (gene 7067), sequence (P10827 whole entry, looked up, the tested form may be a part): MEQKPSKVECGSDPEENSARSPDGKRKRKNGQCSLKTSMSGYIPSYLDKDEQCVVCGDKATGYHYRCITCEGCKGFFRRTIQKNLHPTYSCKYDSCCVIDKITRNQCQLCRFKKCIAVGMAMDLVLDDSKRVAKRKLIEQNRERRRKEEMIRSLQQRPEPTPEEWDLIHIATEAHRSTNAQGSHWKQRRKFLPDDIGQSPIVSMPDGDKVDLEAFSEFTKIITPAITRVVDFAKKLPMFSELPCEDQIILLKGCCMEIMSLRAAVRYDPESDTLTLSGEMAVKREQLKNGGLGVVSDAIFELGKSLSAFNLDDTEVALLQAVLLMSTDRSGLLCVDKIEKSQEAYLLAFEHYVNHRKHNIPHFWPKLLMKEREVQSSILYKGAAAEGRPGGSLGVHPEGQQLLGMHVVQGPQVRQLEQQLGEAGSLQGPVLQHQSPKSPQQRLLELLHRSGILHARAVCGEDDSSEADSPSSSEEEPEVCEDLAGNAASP
# Method in brief: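 HepG2 cells transiently transfected with multiplexed GAL4-UAS reporter units for exogenous chimeric THRa1-Gal4; reporter mRNA measured 24 h after dosing by RT-PCR, 6-FAM labelling, HpaI digestion and capillary electrophoresis. Gain-of-signal fitted versus DMSO baseline.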
# [9] = read-out: E-selectin (Homo sapiens) (UniProt P16581); assay: BSK_3C_Eselectin: BioMAP Diversity Plus: 3C Assay for Eselectin Biomarker Activity (AID 2283015; active means hit-call score of the fitted dose curve at least 0.9, where 1 is the maximum; inactive means score below 0.9;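 on outcome: cell surface E-selectin protein quantified by ELISA 24 h after dosing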); settings: primary human endothelial cells (HUVEC); actives raise or lower the signal
# Method in brief: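 Primary human umbilical vein endothelial cells (3C system) were dosed with chemical and cell-surface E-selectin measured by ELISA 24 h later. Bidirectional curve fitting used DMSO as negative control and baseline.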
# [10] = read-out: Interleukin-1 alpha (IL1a), IL1A (gene 3552); assay: BSK_BE3C_IL1a: BioMAP Diversity Plus: BE3C Assay for Interleukin-1 alpha (IL1a) Biomarker Activity (AID 2283016; active means hit-call score of the fitted dose curve at least 0.9, where 1 is the maximum; inactive means score below 0.9); settings: primary human bronchial epithelial cells; actives raise or lower the signal
# Method in brief: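 Human primary bronchial epithelial cells, 24 h chemical exposure; IL-1a quantified by ELISA, fitted bidirectionally against DMSO. Cytotoxicity assessed in parallel by SRB total-protein staining at the time of measurement.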
# [11] = read-out: Monocyte Chemoattractant Protein-1 (MCP1), CCL2 (gene 6347); assay: BSK_4H_MCP1: BioMAP Diversity Plus: 4H Assay for Monocyte Chemoattractant Protein-1 (MCP1) Biomarker Activity (AID 2283018; active means hit-call score of the fitted dose curve at least 0.9, where 1 is the maximum; inactive means score below 0.9); settings: primary human endothelial cells (HUVEC); actives raise or lower the signal
# Method in brief: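 Human umbilical vein endothelial cells (4H system) exposed to chemicals for 24 h in 96-well format. MCP-1 measured by ELISA; bidirectional fitting against DMSO, with SRB total-protein staining in parallel cultures for cytotoxicity.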
# [12] = biological target: human Peroxisome Proliferator-activated Receptor alpha (PPARa), PPARA (gene 5465) (UniProt Q07869); assay: ATG_PPARa_TRANS: Attagene TRANS-FACTORIAL HepG2 Assay for human Peroxisome Proliferator-activated Receptor alpha (PPARa) (AID 2283001)
# human Peroxisome Proliferator-activated Receptor alpha (PPARa), PPARA (gene 5465), sequence (Q07869 whole entry, looked up, the tested form may be a part): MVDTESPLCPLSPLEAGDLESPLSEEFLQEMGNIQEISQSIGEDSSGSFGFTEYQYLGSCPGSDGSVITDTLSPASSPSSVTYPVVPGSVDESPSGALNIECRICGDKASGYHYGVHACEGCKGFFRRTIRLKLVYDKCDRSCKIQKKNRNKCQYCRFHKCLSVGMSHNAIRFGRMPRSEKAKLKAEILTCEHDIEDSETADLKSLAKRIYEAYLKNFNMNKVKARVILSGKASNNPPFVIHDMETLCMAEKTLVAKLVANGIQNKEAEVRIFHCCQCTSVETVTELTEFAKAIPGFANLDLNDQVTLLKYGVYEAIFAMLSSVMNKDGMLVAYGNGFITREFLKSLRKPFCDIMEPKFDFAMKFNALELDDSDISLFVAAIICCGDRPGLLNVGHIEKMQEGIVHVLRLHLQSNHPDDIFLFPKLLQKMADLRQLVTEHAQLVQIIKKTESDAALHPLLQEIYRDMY
# Method in brief: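 HepG2 cells transiently transfected with multiplexed GAL4-UAS reporters driven by exogenous chimeric NR-Gal4 proteins; reporter mRNA measured after 24 h dosing. Read-out by RT-PCR, 6-FAM labelling, HpaI digestion and capillary electrophoresis; gain of signal versus DMSO.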
# [13] = biological target: human Peroxisome Proliferator-activated Receptor delta (PPARd), PPARD (gene 5467) (UniProt Q03181); assay: ATG_PPARd_TRANS: Attagene TRANS-FACTORIAL HepG2 Assay for human Peroxisome Proliferator-activated Receptor delta (PPARd) (AID 2283002)
# human Peroxisome Proliferator-activated Receptor delta (PPARd), PPARD (gene 5467), sequence (Q03181 whole entry, looked up, the tested form may be a part): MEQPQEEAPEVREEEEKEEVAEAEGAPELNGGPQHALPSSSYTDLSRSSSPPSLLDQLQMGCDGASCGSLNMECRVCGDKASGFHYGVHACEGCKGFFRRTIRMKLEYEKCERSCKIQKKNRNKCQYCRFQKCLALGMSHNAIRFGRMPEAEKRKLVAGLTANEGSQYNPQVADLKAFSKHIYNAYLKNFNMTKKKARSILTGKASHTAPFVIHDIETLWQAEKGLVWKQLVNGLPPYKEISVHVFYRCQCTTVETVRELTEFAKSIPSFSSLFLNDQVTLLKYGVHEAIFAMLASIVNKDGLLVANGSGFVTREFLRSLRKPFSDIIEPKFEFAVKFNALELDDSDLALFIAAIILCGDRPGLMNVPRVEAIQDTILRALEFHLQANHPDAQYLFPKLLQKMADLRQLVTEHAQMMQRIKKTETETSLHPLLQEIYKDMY
# Method in brief: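 HepG2 cells transiently transfected with GAL4-UAS multiplexed reporter units driven by exogenous chimeric NR-GAL4 proteins; 24 h compound exposure. Reporter mRNA measured by RT-PCR, 6-FAM primer extension, HpaI digestion and capillary electrophoresis; gain of signal fitted relative to DMSO.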
# [14] = biological target: human RAR-related Orphan Receptor beta (RORb), RORB (gene 6096) (UniProt Q92753); assay: ATG_RORb_TRANS: Attagene TRANS-FACTORIAL HepG2 Assay for human RAR-related Orphan Receptor beta (RORb) (AID 2283010)
# human RAR-related Orphan Receptor beta (RORb), RORB (gene 6096), sequence (Q92753 whole entry, looked up, the tested form may be a part): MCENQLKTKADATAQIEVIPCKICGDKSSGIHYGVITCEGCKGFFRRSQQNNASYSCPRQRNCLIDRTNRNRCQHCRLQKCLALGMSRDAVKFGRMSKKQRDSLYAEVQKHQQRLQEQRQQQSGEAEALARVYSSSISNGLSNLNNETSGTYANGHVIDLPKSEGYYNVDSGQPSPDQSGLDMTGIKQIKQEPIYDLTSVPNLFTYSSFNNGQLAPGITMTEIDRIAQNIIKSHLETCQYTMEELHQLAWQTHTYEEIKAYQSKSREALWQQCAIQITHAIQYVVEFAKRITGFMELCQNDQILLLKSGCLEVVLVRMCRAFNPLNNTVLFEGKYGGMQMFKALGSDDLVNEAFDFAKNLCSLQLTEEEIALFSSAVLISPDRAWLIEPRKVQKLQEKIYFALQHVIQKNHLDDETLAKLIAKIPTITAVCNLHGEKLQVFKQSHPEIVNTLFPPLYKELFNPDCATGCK
# Method in brief: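 HepG2 cells transiently transfected with GAL4-UAS reporter units expressing chimeric NR-Gal4 protein; reporter mRNA measured 24 h after dosing by RT-PCR, 6-FAM labelling and capillary electrophoresis. Gain-of-signal fitted relative to DMSO baseline.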
# [15] = biological target: human Retinoid X Receptor beta (RXRb), RXRB (gene 6257) (UniProt P28702); assay: ATG_RXRb_TRANS: Attagene TRANS-FACTORIAL HepG2 Assay for human Retinoid X Receptor beta (RXRb) (AID 2283013)
# human Retinoid X Receptor beta (RXRb), RXRB (gene 6257), sequence (P28702 whole entry, looked up, the tested form may be a part): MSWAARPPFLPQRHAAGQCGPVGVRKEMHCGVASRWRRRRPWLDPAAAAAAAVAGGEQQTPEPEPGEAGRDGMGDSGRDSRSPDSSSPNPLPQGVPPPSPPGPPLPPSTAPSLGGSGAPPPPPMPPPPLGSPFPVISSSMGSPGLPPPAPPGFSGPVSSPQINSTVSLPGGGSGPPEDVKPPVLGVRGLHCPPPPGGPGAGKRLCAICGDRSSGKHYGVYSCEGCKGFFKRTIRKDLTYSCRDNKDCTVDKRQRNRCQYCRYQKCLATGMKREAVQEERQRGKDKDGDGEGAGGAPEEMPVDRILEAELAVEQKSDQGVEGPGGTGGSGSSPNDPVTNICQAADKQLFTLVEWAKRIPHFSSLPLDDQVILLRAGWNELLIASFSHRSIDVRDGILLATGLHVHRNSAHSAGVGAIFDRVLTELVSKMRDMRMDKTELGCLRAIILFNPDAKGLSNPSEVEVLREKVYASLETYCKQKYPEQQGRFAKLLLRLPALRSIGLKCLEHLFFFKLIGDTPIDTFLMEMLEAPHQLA
# Method in brief: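 HepG2 cells were transiently transfected with multiplexed GAL4-UAS reporters and a chimeric RXRb-Gal4 construct, then exposed for 24 h. Reporter mRNA was quantified by RT-PCR, FAM labeling, HpaI digestion and capillary electrophoresis; gain of signal was scored against DMSO.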
# [16] = biological target: human Retinoic Acid Receptor gamma (RARg), RARG (gene 5916) (UniProt P13631); assay: ATG_RARg_TRANS: Attagene TRANS-FACTORIAL HepG2 Assay for human Retinoic Acid Receptor gamma (RARg) (AID 2283009)
# human Retinoic Acid Receptor gamma (RARg), RARG (gene 5916), sequence (P13631 whole entry, looked up, the tested form may be a part): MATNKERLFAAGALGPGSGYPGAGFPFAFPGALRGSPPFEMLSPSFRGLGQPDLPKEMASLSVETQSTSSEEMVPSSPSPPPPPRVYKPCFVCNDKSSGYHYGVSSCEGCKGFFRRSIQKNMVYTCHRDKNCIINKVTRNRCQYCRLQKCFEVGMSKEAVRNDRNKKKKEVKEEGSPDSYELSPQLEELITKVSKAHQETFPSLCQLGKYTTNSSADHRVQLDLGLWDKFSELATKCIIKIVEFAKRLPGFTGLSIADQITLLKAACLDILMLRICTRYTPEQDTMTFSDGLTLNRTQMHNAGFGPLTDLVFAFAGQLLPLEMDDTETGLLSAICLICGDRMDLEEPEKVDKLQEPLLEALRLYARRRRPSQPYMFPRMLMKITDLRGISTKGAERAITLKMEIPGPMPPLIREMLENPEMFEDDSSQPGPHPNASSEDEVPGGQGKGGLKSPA
# Method in brief: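 HepG2 transiently transfected with GAL4-UAS reporter units and chimeric NR-Gal4 constructs; 24 h compound exposure. Reporter mRNA quantified by RT-PCR, FAM labeling, HpaI digestion and capillary electrophoresis; gain-of-signal versus DMSO.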
# [17] = read-out: Monocyte Chemoattractant Protein-1 (MCP1), CCL2 (gene 6347); assay: BSK_3C_MCP1: BioMAP Diversity Plus: 3C Assay for Monocyte Chemoattractant Protein-1 (MCP1) Biomarker Activity (AID 2283017; active means hit-call score of the fitted dose curve at least 0.9, where 1 is the maximum; inactive means score below 0.9); settings: primary human endothelial cells (HUVEC); actives raise or lower the signal
# Method in brief: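 Primary human umbilical vein endothelial cells (3C system) were exposed to test chemical for 24 h, after which MCP-1 was quantified by ELISA. Activity was fitted bidirectionally against DMSO as negative control and baseline.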
# [18] = biological target: Retinoic acid receptor alpha (Homo sapiens) (UniProt P10276); assay: ATG_RARa_TRANS: Attagene TRANS-FACTORIAL HepG2 Assay for human Retinoic Acid Receptor alpha (RARa) (AID 2283005)
# Method in brief: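 HepG2 transiently transfected with multiplex GAL4-UAS reporter units including a human RARa–GAL4 chimera; 24 h compound exposure. Reporter mRNA quantified by RT-PCR, 6-FAM labeling and capillary electrophoresis; gain of signal versus DMSO.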
# [19] = biological target: human Retinoic Acid Receptor beta (RARb), RARB (gene 5915) (UniProt P10826); assay: ATG_RARb_TRANS: Attagene TRANS-FACTORIAL HepG2 Assay for human Retinoic Acid Receptor beta (AID 2283004)
# Method in brief: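 HepG2 cells transiently transfected with multiplexed GAL4-UAS reporter units expressing chimeric NR–Gal4 fusions; 24 h compound exposure. Reporter mRNA quantified by RT-PCR, 6-FAM labelling, HpaI digestion and capillary electrophoresis; gain-of-signal fitted against DMSO baseline.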
# [20] = biological target: human RAR-related Orphan Receptor gamma (RORg), RORC (gene 6097) (UniProt P51449); assay: ATG_RORg_TRANS: Attagene TRANS-FACTORIAL HepG2 Assay for human RAR-related Orphan Receptor gamma (RORg) (AID 2283011)
# Method in brief: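 Readout: reporter transcript induction (RT-PCR, fluorescent primer extension, capillary electrophoresis) after 24 h compound exposure of transiently transfected HepG2 cells carrying a RORg-Gal4 chimera and GAL4-UAS reporters; DMSO served as baseline, with increasing signal fitted.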
# E-selectin (Homo sapiens), sequence (P16581 whole entry, looked up): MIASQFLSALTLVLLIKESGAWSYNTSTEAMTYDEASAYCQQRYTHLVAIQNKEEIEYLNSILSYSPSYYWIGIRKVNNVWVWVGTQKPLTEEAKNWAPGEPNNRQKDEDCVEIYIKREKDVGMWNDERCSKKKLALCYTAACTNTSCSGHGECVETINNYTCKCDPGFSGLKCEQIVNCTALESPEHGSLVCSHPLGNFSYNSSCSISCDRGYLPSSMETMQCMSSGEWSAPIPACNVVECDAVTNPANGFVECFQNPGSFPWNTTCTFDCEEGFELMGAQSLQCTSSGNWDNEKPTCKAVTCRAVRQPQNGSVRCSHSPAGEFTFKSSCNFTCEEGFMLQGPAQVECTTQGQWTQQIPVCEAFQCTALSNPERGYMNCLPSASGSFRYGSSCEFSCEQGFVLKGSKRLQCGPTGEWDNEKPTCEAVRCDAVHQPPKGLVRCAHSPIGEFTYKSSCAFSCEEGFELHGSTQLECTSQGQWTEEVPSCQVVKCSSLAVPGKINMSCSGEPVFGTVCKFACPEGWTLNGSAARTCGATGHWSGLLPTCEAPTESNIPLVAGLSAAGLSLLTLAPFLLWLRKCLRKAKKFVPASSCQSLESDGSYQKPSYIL
smiles,measurement,setting,value
C(=NC1CCCCC1)=NC1CCCCC1,AC50,[1],30.3 µM (active)
same,AC50,[2],6.27 µM (active)
same,AC50,[3],29.6 µM (active)
same,AC50,[4],28.6 µM (active)
same,outcome,[5],inactive
same,outcome,[6],inactive
same,outcome,[7],inactive
same,outcome,[8],inactive
same,AC50,[9],20 µM (active)
same,AC50,[10],20 µM (active)
same,AC50,[11],3.82 µM (active)
ClCCBr,outcome,[12],inactive
same,outcome,[13],inactive
same,outcome,[5],inactive
same,outcome,[6],inactive
same,outcome,[14],inactive
same,outcome,[7],inactive
same,outcome,[15],inactive
CCC(=O)C(CC(C)N(C)C)(c1ccccc1)c1ccccc1 (stereo not given),outcome,[1],inactive
same,outcome,[2],inactive
same,outcome,[12],inactive
same,outcome,[3],inactive
same,outcome,[4],inactive
same,outcome,[6],inactive
same,outcome,[16],inactive
same,outcome,[7],inactive
same,outcome,[15],inactive
same,outcome,[8],inactive
same,outcome,[9],inactive
same,outcome,[10],inactive
same,outcome,[17],inactive
same,outcome,[11],inactive
Cc1cc(Cl)ccc1O[C@H](C)C(=O)O,outcome,[12],inactive
same,outcome,[13],inactive
same,AC50,[5],37.4 µM (active)
same,outcome,[6],inactive
same,outcome,[14],inactive
CCSC(C)CC1CC(=O)C(C(CC)=NOC/C=C/Cl)=C(O)C1 (stereo not given),outcome,[1],inactive
same,outcome,[2],inactive
same,outcome,[3],inactive
same,outcome,[18],inactive
same,outcome,[4],inactive
same,AC50,[6],7.44 µM (active)
same,outcome,[16],inactive
same,outcome,[7],inactive
same,outcome,[8],inactive
same,outcome,[9],inactive
same,outcome,[10],inactive
same,outcome,[17],inactive
same,outcome,[11],inactive
Cc1ccc2ccccc2c1C,outcome,[12],inactive
same,outcome,[13],inactive
same,outcome,[19],inactive
same,outcome,[6],inactive
same,outcome,[16],inactive
same,outcome,[14],inactive
same,outcome,[7],inactive
same,AC50,[15],100 µM (active)
same,outcome,[8],inactive
COS(=O)(=O)c1ccc(C)cc1,outcome,[12],inactive
same,outcome,[13],inactive
same,outcome,[5],inactive
same,outcome,[6],inactive
same,outcome,[14],inactive
same,outcome,[7],inactive
same,outcome,[15],inactive
same,outcome,[8],inactive
CCOP(=S)(OCC)Oc1nc(Cl)c(Cl)cc1Cl,AC50,[1],25.8 µM (active)
same,AC50,[2],27.9 µM (active)
same,outcome,[13],inactive
same,outcome,[3],inactive
same,AC50,[4],20 µM (active)
same,AC50,[5],46.8 µM (active)
same,AC50,[6],5.64 µM (active)
same,outcome,[14],inactive
same,outcome,[7],inactive
same,AC50,[15],30.9 µM (active)
same,outcome,[8],inactive
same,AC50,[9],37.1 µM (active)
same,outcome,[10],inactive
same,AC50,[17],33.1 µM (active)
same,AC50,[11],20 µM (active)
O=[N+]([O-])c1ccc(O)c([N+](=O)[O-])c1,outcome,[1],inactive
same,outcome,[2],inactive
same,outcome,[3],inactive
same,outcome,[19],inactive
same,outcome,[18],inactive
same,outcome,[4],inactive
same,outcome,[7],inactive
same,outcome,[8],inactive
same,outcome,[9],inactive
same,outcome,[10],inactive
same,outcome,[17],inactive
same,outcome,[11],inactive
CC(C)(C)CC(C)(C)c1ccc(O)cc1,AC50,[1],6.92 µM (active)
same,AC50,[2],8.11 µM (active)
same,outcome,[13],inactive
same,AC50,[3],10.8 µM (active)
same,AC50,[4],7.69 µM (active)
same,AC50,[6],8.34 µM (active) and 7.58 µM (active) and 5.92 µM (active)
same,outcome,[6],inactive
same,outcome,[14],inactive
same,outcome,[20],inactive
same,outcome,[7],inactive
same,AC50,[15],11.1 µM (active) and 4.81 µM (active) and 6.61 µM (active)
same,outcome,[8],inactive
same,AC50,[9],7.99 µM (active)
same,AC50,[10],19.5 µM (active)
same,AC50,[17],9.66 µM (active)
same,AC50,[11],6.54 µM (active)
